# In PubChem BioAssay (NCATS):
# “And” between values parts separate entries of the source, which are not always exact repeats. Identical values can stand only once. Values without a mark were called inactive. Inconclusive results are not listed. Entries that show only a call come without a potency. The source made the active and inactive calls. Unless noted, the call rests on the fitted dose curve; in most records, active means well fitted curve in the direction sought with a large enough effect; inconclusive means small, poorly fitted or top-dose-only effect, or another doubt; inactive means no such curve, though single readings can be large; an effect the other way counts as inactive or inconclusive.
# Tests used:
# [1] = qHTS for Inhibitors of Plasmodium falciparum (DD2) proliferation (AID 504314); further: potency means the concentration at half of the fitted maximal effect;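 on activity, negative = inhibition: parasite DNA measured by SYBR Green fluorescence after red cell lysis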
# Summary of the method: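 Erythrocytes infected with P. falciparum Dd2 (0.3% parasitemia, 2.5% hematocrit) exposed to compound 72 h at 37C, 5% CO2. Parasite DNA quantified by SYBR Green fluorescence after saponin/Triton lysis overnight; normalized to 0.29 uM artemisinin and DMSO.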
# [2] = qHTS for Inhibitors of Plasmodium falciparum (HB3) proliferation (AID 504318); further: nearly all actives have a fitted effect of over 60% in size; further: potency means the concentration at half of the fitted maximal effect
# Summary of the method: (§1)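 Erythrocytes infected with P. falciparum line (0.3% parasitemia, 2.5% hematocrit final) incubated with compounds 72 h at 37 °C, 5% CO2; SYBR Green lysis buffer added, fluorescence read next day. Normalized to 0.29 uM artemisinin and DMSO.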
# [3] = qHTS for Inhibitors of Plasmodium falciparum (CP250) proliferation (AID 504320)
# Summary of the method: as §1
# [4] = target: Atrial natriuretic peptide receptor 1 (Homo sapiens) (UniProt P16066); assay: Natriuretic polypeptide receptor (hNpr1) antagonism - Pilot CMLD screen (AID 1347052; calls by dose curve;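 further: HEK293 cells with hNpr1 stimulated by hNppA peptide at 0.1 nM; cGMP level read as GloSensor luciferase luminescence after agonist stimulation; series mostly up to about 9.2 µM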)
# [5] = qHTS for Inhibitors of Plasmodium falciparum (7G8) proliferation (AID 504316); further: series mostly up to about 6.7 µM; nearly all actives have a fitted effect of over 65% in size
# Summary of the method: as §1
# [6] = target: Cytochrome P450 2C9 (Homo sapiens) (UniProt P11712); assay: qHTS Assay for Inhibitors and Substrates of Cytochrome P450 2C9 (AID 883); further: nearly all actives have a fitted effect of over 60% in size; further: potency means the concentration at half of the fitted maximal effect
# Summary of the method: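 Signal: luciferase luminescence reporting luciferin produced by CYP2C9. Conditions: 10nM enzyme, Luciferin-H 100uM at KM, 25mM KPO4, 37C, 60 min NADPH-driven reaction. Reference: 57uM sulphaphenazole as 100% inhibition.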
# [7] = target: Cytochrome P450 3A4 (Homo sapiens) (UniProt P08684); assay: qHTS Assay for Inhibitors and Substrates of Cytochrome P450 3A4 (AID 884); further: nearly all actives have a fitted effect of over 50% in size; further: potency means the concentration at half of the fitted maximal effect; on activity change, negative = inhibition: series mostly up to about 57 µM
# Summary of the method: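 20 nM human CYP3A4 with 25 uM Luciferin-PPXE (at KM) in 200 mM KPO4, preincubated 10 min with compound; NADPH regeneration started a 60 min RT reaction. Luciferin detected by luminescence, normalized to 57 uM ketoconazole as full inhibition.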
# [8] = target: Cytochrome P450 2D6 (Homo sapiens) (UniProt P10635); assay: qHTS Assay for Inhibitors and Substrates of Cytochrome P450 2D6 (AID 891);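 further: luciferin methyl ether substrate demethylated by CYP2D6 with NADPH regeneration; nearly all actives have a fitted effect of over 60% in size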
# Summary of the method: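 Human CYP2D6 (5 nM) with 30 uM Luciferin-ME EGE (at Km) in 100 mM KPO4, compound preincubated 10 min, then NADPH regeneration system for 60 min at room temperature. Luciferin read by luminescence; normalized to 1.43 uM quinidine.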
# [9] = target: Cytochrome P450 2C19 (Homo sapiens) (UniProt P33261); assay: qHTS Assay for Inhibitors and Substrates of Cytochrome P450 2C19 (AID 899); further: nearly all actives have a fitted effect of over 60% in size; further: potency means the concentration at half of the fitted maximal effect
# Summary of the method: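 Signal comes from luciferase acting on luciferin released by CYP2C19-mediated hydroxylation of Luciferin-H EGE, 10uM (KM). Assay mix: 5nM enzyme, 50mM KPO4; 60 min at 37C with NADPH regeneration. Data normalized against 57uM ketoconazole.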
# [10] = qHTS Assay for Identification of Small Molecule Agonists for Hypoxia Response Element Signaling Pathway (AID 914; active means well fitted activation curve with a large enough effect in the signal ratio, with a control signal flat, not every such curve was filed as active; the % refers to the signal ratio); conditions: ME-180 (cervical carcinoma) HRE-bla reporter, beta-lactamase ratio, CoCl2, 17 h; hits give high values
# Summary of the method: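 HRE-bla ME-180 assay for agonist-like enhancement of an EC50 CoCl2 stimulus: 17 h at 37 degrees Celsius, CCF4 for 2.5 h, ratiometric 460/530 nm signal converted to %Activity and fitted to AC50.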
# [11] = target: Cytochrome P450 3A4 (Homo sapiens) (UniProt P08684); assay: qHTS Assay for Activators of Cytochrome P450 3A4 (AID 885); further: nearly all actives have a fitted effect of over 65% in size
# Summary of the method: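 Human CYP3A4 (20 nM) with Luciferin-PPXE at 25 uM (its KM) in 200 mM KPO4; 10 min compound preincubation, then NADPH regeneration and 60 min reaction at RT. Luciferin read by luminescence; normalized to 57 uM ketoconazole full inhibition.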
# Cytochrome P450 2D6 (Homo sapiens), sequence (P10635 whole entry, looked up): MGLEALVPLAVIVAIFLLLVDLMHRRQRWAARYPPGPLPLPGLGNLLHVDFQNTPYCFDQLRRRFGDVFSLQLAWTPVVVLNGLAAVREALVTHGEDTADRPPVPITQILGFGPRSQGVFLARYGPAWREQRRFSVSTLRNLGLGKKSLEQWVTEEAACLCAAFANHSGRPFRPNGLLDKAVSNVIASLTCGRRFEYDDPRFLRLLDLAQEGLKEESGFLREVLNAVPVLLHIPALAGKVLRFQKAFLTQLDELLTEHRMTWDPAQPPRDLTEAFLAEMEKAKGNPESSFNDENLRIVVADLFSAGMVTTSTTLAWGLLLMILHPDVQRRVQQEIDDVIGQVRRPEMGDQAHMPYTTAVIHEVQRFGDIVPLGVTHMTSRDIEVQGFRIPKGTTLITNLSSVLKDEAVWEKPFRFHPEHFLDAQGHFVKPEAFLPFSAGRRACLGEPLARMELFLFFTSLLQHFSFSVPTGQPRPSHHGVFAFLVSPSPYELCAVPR
# Atrial natriuretic peptide receptor 1 (Homo sapiens), sequence (P16066 whole entry, looked up): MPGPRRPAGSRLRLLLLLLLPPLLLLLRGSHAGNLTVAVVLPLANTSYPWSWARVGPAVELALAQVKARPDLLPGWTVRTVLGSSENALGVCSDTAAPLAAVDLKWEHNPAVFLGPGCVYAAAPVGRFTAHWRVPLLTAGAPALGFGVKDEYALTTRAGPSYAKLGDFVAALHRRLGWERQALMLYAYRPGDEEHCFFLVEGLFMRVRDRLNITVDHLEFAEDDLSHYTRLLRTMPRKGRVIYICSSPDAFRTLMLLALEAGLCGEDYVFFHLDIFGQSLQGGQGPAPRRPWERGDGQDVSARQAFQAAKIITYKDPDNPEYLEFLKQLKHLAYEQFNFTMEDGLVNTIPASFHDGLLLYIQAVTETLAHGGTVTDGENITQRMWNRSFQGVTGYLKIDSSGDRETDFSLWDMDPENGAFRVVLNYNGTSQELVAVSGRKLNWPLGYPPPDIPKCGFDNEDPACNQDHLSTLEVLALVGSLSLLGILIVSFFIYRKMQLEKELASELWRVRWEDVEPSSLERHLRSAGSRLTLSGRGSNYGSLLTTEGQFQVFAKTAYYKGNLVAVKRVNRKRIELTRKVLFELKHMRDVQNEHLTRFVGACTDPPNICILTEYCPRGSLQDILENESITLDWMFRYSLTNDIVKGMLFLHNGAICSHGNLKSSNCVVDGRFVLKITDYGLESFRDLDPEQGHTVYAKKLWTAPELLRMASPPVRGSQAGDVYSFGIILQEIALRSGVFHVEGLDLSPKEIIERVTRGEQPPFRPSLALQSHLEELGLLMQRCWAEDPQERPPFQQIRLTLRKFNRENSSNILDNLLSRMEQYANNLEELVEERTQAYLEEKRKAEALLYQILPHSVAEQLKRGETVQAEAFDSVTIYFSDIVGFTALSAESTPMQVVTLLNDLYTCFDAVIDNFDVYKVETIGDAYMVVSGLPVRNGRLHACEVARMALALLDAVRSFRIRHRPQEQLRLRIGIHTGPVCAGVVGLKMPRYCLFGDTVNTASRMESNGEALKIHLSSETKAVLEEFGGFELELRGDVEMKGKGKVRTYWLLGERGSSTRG
# Cytochrome P450 2C9 (Homo sapiens), sequence (P11712 whole entry, looked up): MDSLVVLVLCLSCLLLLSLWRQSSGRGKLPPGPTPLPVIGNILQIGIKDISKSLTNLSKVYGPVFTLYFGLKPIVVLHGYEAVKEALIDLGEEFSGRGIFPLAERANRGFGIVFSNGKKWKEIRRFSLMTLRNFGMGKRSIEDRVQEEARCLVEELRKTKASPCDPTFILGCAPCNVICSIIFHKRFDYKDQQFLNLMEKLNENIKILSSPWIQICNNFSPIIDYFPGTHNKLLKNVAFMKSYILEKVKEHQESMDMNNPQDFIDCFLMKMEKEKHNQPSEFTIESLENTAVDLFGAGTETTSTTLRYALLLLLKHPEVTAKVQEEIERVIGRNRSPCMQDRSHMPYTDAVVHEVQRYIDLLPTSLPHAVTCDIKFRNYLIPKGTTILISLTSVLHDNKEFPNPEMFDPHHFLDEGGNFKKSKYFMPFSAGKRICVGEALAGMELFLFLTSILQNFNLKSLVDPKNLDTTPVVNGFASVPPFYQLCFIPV
# Cytochrome P450 3A4 (Homo sapiens), sequence (P08684 whole entry, looked up): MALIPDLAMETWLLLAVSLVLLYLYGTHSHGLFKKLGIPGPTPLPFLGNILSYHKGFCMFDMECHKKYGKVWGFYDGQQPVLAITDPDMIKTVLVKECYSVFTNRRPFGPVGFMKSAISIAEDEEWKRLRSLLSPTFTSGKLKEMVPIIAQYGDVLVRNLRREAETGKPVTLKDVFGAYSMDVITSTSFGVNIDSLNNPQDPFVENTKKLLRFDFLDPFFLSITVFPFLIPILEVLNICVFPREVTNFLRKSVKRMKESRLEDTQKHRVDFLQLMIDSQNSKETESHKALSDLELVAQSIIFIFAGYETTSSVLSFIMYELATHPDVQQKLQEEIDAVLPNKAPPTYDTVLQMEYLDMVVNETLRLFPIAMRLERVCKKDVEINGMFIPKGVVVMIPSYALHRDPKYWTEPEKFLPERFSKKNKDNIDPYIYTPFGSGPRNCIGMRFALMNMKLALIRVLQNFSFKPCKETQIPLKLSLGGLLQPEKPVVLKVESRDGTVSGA
# Cytochrome P450 2C19 (Homo sapiens), sequence (P33261 whole entry, looked up): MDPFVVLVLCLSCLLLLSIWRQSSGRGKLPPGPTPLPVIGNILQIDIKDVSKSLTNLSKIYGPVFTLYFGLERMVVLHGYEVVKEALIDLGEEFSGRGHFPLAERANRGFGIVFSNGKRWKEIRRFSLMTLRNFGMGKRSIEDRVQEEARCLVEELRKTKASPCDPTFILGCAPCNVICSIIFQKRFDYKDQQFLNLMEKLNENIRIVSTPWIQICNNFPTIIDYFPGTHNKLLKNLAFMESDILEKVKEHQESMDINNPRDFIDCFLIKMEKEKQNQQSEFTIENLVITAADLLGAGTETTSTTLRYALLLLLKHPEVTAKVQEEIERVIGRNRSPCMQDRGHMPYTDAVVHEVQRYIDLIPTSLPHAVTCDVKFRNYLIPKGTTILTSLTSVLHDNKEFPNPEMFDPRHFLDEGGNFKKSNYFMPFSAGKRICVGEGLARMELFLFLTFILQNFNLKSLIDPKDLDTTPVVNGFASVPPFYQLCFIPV
smiles,measurement,setting,value
COc1cccc([C@H]2Oc3ccc(OC)cc3C(=NO[C@@H](C)c3cc(-c4c(C)cc(C)cc4C)no3)[C@H]2O)c1,Potency,[1],inactive
same,Potency,[2],inactive
same,Potency,[3],inactive
same,Potency,[4],inactive
C=C(C)C(O)C=Cc1ccccc1OC (stereo unspecified),Potency,[1],inactive
same,Potency,[2],inactive
same,Potency,[4],inactive
COC(=O)C1=C(C(=O)OC)[C@@H]2N(Cc3ccccc3)c3ccccc3[C@@]23C[C@@H](C(=O)OC)N(C(=O)Nc2ccc(C(F)(F)F)cc2)C3=N1,Potency,[1],inactive
same,Potency,[5],inactive
same,Potency,[3],inactive
same,Potency,[4],inactive
O=P1(O)Oc2c(-c3ccccc3)cc3ccccc3c2-c2c(c(-c3ccccc3)cc3ccccc23)O1,Potency,[1],inactive
same,Potency,[5],inactive
same,Potency,[3],inactive
same,Potency,[4],inactive
COc1ccc([C@]23Cc4cc(OC)c(OC)cc4[C@H](O2)C2=C(CC4(CCCCC4)OC2=O)O3)cc1,Potency,[1],inactive
same,Potency,[5],inactive
same,Potency,[2],inactive
same,Potency,[3],inactive
same,Potency,[4],inactive
COC(=O)C1=C[C@@]2(c3ccc(OC)cc3[C@@H](OC)[C@@H]2C)[C@@H]2C=C[C@@H]1C2,Potency,[1],inactive
same,Potency,[5],inactive
same,Potency,[3],inactive
same,Potency,[4],inactive
COc1cc2c(cc1OC)[C@@H]1O[C@](CCCCN3C(=O)c4ccccc4C3=O)(C2)OC2=C1C(=O)OC1(CCCCC1)C2,Potency,[1],1.69 µM (active)
same,Potency,[2],1.9 µM (active)
same,Potency,[3],inactive
same,Potency,[4],inactive
COC(=O)C1=C(C(=O)OC)[C@@H]2Nc3ccccc3[C@@]23C[C@@H](C(=O)OC)N(C(=O)NCCBr)C3=N1,Potency,[1],inactive
same,Potency,[2],inactive
same,Potency,[3],inactive
same,Potency,[4],inactive
CC=CC1=CC2=CC(=O)C(C)(OC(=O)c3c(C)cc(O)cc3O)C(=O)C2=CO1 (stereo unspecified),Potency,[1],inactive
same,Potency,[2],inactive
same,Potency,[3],inactive
same,Potency,[4],inactive
COC(=O)[C@H]1[C@@H](c2ccccc2)NC(=O)O[C@@H]1C,Potency,[1],inactive
same,Potency,[2],inactive
same,Potency,[3],inactive
same,Potency,[4],inactive
C=CCC1(c2ccccc2)Oc2ccccc2-c2nc3cc(Cl)c(Cl)cc3nc21 (stereo unspecified),"activity change, negative = inhibition",[6],-6.17% [at 11.4 µM] and 38.3% [at 11.4 µM]
same,"activity change, negative = inhibition",[7],-17.8% [at 11.4 µM] and -22.2% [at 11.4 µM]
same,"activity change, negative = inhibition",[8],2.78% [at 11.4 µM] and 6.33% [at 11.4 µM]
same,"activity, negative = inhibition",[9],39.4% [at 11.4 µM] and 70.5% [at 11.4 µM]
same,Potency,[1],inactive
same,Potency,[5],inactive
same,Potency,[2],inactive
same,Potency,[3],inactive
same,Potency,[4],inactive
C[C@@H]1CC[C@H]2C(=O)O[C@H](CN=[N+]=[N-])CN2[C@@H]1c1ccc(Br)cc1,Potency,[9],0.398 µM (active)
same,activation,[10],9.69%
same,Potency,[1],inactive
same,Potency,[5],inactive
same,Potency,[2],inactive
same,Potency,[4],inactive
COc1ccc(C=CN(CCc2ccc(OC)c(OC)c2)C(=O)c2ccccn2)cc1,Potency,[1],inactive
same,Potency,[2],inactive
same,Potency,[3],inactive
same,Potency,[4],inactive
CC(CCC(=O)OC[C@H]1O[C@H](C#Cc2ccccc2)C=C[C@H]1Oc1ccc(C)cc1)=NO[C@@H](C)CN1CCCCc2nc(C)c(C)cc21,Potency,[1],inactive
same,Potency,[2],inactive
same,Potency,[3],inactive
same,Potency,[4],inactive
CCN1C(=NCCCCO)N[C@@H](CCc2ccccc2)[C@H](C(=O)OC)[C@H]1C,Potency,[1],inactive
same,Potency,[5],inactive
same,Potency,[2],inactive
same,Potency,[3],inactive
same,Potency,[4],inactive
COC(=O)CC=C[C@@H](C)[C@H](O)c1ccccc1Br,Potency,[1],inactive
same,Potency,[2],1.9 µM (active)
same,Potency,[4],inactive
COC(=O)[C@@]1(C=C2c3ccc(F)cc3[C@@H](OC)[C@@H]2C)[C@@H]2C=CC[C@@H]21,Potency,[1],inactive
same,Potency,[5],inactive
same,Potency,[3],inactive
same,Potency,[4],inactive
CCOC(=O)CN1C(=O)NC(c2ccccc2)C(C(C)=O)=C1C (stereo unspecified),Potency,[1],inactive
same,Potency,[5],inactive
same,Potency,[3],inactive
same,Potency,[4],inactive
CCN1C(=O)N(S(=O)(=O)c2ccc(C)cc2)C(c2ccccc2)C(C(=O)OC)=C1C (stereo unspecified),Potency,[1],inactive
same,Potency,[5],inactive
same,Potency,[3],inactive
same,Potency,[4],inactive
COc1ccc(-c2nc(-c3ccccc3)oc2Nc2ccccc2C)cc1,Potency,[1],inactive
same,Potency,[2],inactive
same,Potency,[3],inactive
same,Potency,[4],inactive
COC(=O)c1c(C(=O)OC)c2c3ccccc3cc(C3CC3)n2c1C(=O)OC,Potency,[1],inactive
same,Potency,[5],inactive
same,Potency,[3],inactive
same,Potency,[4],inactive
COC1(C#C[C@@H]2C=C[C@H](OC(C)=O)[C@@H](COC(C)=O)O2)CCCCC1,Potency,[1],inactive
same,Potency,[5],inactive
same,Potency,[3],inactive
same,Potency,[4],inactive
C[C@@H]1CC2=CCCC2[C@]2(O1)C(=O)N(Cc1ccc(Br)cc1)c1cccc(Br)c12 (stereo partly specified),Potency,[1],inactive
same,Potency,[5],inactive
same,Potency,[3],inactive
same,Potency,[4],inactive
N#CCCN(CC#Cc1ccccc1)OCc1ccccc1,Potency,[6],3.16 µM (active)
same,Potency,[7],0.199 µM (active)
same,"activity change, positive = activation",[11],-80.9% [at 11.4 µM]
same,"activity change, negative = inhibition",[8],-16.6% [at 11.4 µM]
same,Potency,[9],0.316 µM (active)
same,Potency,[1],inactive
same,Potency,[5],inactive
same,Potency,[2],inactive
same,Potency,[3],inactive
same,Potency,[4],inactive
CC1=C[C@@H](COCc2ccccc2)O[C@@]2(C1)C(=O)N(Cc1ccc(Br)cc1)c1ccccc12,Potency,[1],inactive
same,Potency,[5],inactive
same,Potency,[3],inactive
same,Potency,[4],inactive
C=CCC12C=C(OC)C(=O)C(C1=O)C1c3ccccc3CC12 (stereo unspecified),Potency,[1],inactive
same,Potency,[2],inactive
same,Potency,[3],inactive
same,Potency,[4],inactive
COC(=O)[C@H](COC(C)(C)C)NC(=O)O[C@H]1C(=O)c2ccc(OC)cc2O[C@@H]1c1ccc2c(c1)OCO2,Potency,[1],inactive
same,Potency,[2],inactive
same,Potency,[3],inactive
same,Potency,[4],inactive
